Rows were chosen to be rich in hits. Some 1.3% of all compounds tested hit in one or more screens of this group.
MazF activator: MazEF (E. coli) toxin RNase activation. P0AE70. FAM/BHQ RNA-DNA oligo cleavage fluorescence, 5 h. activation, % at 20 µM. 350,000 compounds, 0.32% hits; in the data active = activation above about 50%
Target sequence (P0AE70 whole entry, looked up): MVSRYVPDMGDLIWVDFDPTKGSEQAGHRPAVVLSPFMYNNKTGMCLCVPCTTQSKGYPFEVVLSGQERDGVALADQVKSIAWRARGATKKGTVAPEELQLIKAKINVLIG
Sa ugtP lethal: growth inhibition of S. aureus ugtP deletion strain. S. aureus RN4220 ugtP deletion, OD600 growth, 16 h. growth inhibition, % (concentration not given with the values). 330,000 compounds, 0.54% hits. AID 1259309; in the data active = growth inhibition above about 68%;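 note: plate controls were untreated wells for no effect and antibiotic for full effect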
PfHsp40 yeast: restores yeast growth despite PfHsp40 toxicity. S. cerevisiae expressing PfHsp40, growth rescue, ATP luminescence. 340,000 compounds, 0.68% hits. growth rescue, % at 12.5 µM. AID 504582; in the data active = growth rescue above about 28%, passing the limit was not always enough;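 note: yeast W303a lacking pdr1 and pdr3 grown in galactose medium; growth measured after three days at 30 °C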
Mtb hypoxia rep: Mtb hypoxia fluorescent reporter inhibition; M. tuberculosis hypoxia-regulated fluorescent reporter, fluorescence; fluorescence inhibition, % (test concentration not listed); 300,000 compounds, 0.1% hits; in the data active = fluorescence inhibition mostly above about 23%, no sharp cut-off; inactive = mostly below about 17%
TcdB GH inh: TcdB glycohydrolase inhibition; TcdB glycohydrolase enzymatic assay, plate reader; inhibition, % at 9.99 µM; 350,000 compounds, 0.24% hits; in the data active = inhibition above about 10%
RN4220 kill: S. aureus RN4220 growth inhibition | 330,000 compounds, 0.33% hits | AID 1259311 | OD600, 16 h | inhibition, % (concentration not given with the values); in the data active = inhibition above about 85%;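 note: plate controls were untreated cells for no effect and reference antibiotic for full effect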
* marks the source's active call; other numbers are inactive results; / = no result shown; + = active, no number.

SMILES	MazF activator	Sa ugtP lethal	PfHsp40 yeast	Mtb hypoxia rep	TcdB GH inh	RN4220 kill
O=C(C[C@@H]1C[C@@H]2c3cc(NS(=O)(=O)c4ccccc4)ccc3O[C@@H]2[C@H](CO)O1)NCC(F)(F)F	/	/	/	/	2.4	/
CCOc1ccccc1NC(=O)CC1Nc2ccccc2NC1=O (configuration not stated)	2.2	-13.1	1.6	/	/	9.0
COc1ccc(C(=O)NN=Cc2coc3ccc(C)cc3c2=O)cc1	/	13.1	/	2.7	/	2.6
O=C(CN1CCOCC1)N[C@@H]1CC[C@H](CCNC(=O)C2CCCC2)O[C@@H]1CO	/	/	/	/	0.6	/
COC(=O)c1ccc(N2C(=O)CC(N(C)CCc3ccc(OC)c(OC)c3)C2=O)cc1 (configuration not stated)	0.0	0.2	450.7*	24.1	/	-3.3
Cc1ccc2nc(C)cc(C(=O)OCC(=O)Nc3c(C)n(C)n(-c4ccccc4)c3=O)c2c1	5.2	2.1	-0.3	13.1	0.0	7.2
Cc1cccc(-n2nnc(C(=O)NCc3ccccc3Cl)c2N)c1	5.3	2.2	-0.8	18.9	10.9*	6.8
CC(=NNC(=S)NCc1ccccc1)c1ccc2ccccc2c1OC(F)F	/	21.7	/	14.2	/	-3.8
CCn1c(SCC(=O)NN=C/C=C/c2ccccc2[N+](=O)[O-])nnc1-c1ccc(Cl)cc1	/	3.2	/	1.6	/	8.7
CCC(=O)Nc1ccc2c(c1)C(=O)N(C)C[C@H](OC)[C@@H](C)CN(C(=O)C1CC1)[C@@H](C)CO2	/	/	/	/	-0.3	/
CCOC(=O)c1c(NC(=O)Nc2ccc(C)cc2)sc2c1CCN(C)C2	50.3*	11.7	-0.8	-2.8	3.1	-0.7
Cn1c(CNc2ccc(O)cc2)nc2ccccc21	105.0*	8.6	0.7	0.8	5.6	1.3
COc1ccc(-n2cc3c(-c4cccc(Br)c4)nnc(C)c3n2)cc1	51.8*	/	7.9	/	0.3	/
Cc1ccc2nc(-c3ccc(NC(=S)NC4CC(C)(C)NC(C)(C)C4)cc3)sc2c1	-7.0	95.1*	-1.0	8.7	2.8	99.7*
Cc1[nH][nH]c(=O)c1C(c1c(C)[nH][nH]c1=O)c1cn(Cc2ccc(Cl)c(Cl)c2)c2ccccc12	-5.5	88.0*	1.1	2.2	-1.2	36.4
CCN1[C@@H]2c3ccc(-c4ccccc4)c(=O)n3C[C@@H]2[C@@H](CO)[C@@H]1C(=O)NCc1ccccc1	/	/	/	/	0.4	/
Cc1ccc(/C=C/C(=O)N2CCN(Cc3ccccc3)CC2)o1	8.5	-2.7	-0.2	58.9*	/	5.9
O=c1ccc2cc(S(=O)(=O)N3CCN(c4ccccc4F)CC3)ccc2o1	14.1	-0.3	-0.4	13.4	1.2	-0.3
CC12CCC3C(=CCc4cc(O)ccc43)C1CC(=NO)C2O (configuration not stated)	1.1	/	-0.1	/	13.0*	/
CCN1C(=O)C2C(c3ccc(-c4ccc(C(C)=O)cc4)cc3)N[C@@](C)(C(=O)OC)C2C1=O (some centres not stated)	/	-1.4	/	3.1	/	4.1
COC(=O)CS(=O)(=O)c1nnc([C@H](Cc2ccccc2)NC(=O)OC(C)(C)C)o1	4.5	-2.3	0.4	/	/	-2.1
CCOc1cc(/C=C2/SC(=S)N(CC3CCCO3)C2=O)ccc1O (configuration not stated)	+	20.3	-2.3	9.4	0.1	8.1
COc1ccc(S(=O)(=O)Nc2ccc3oc(C)c(C(=O)O)c3c2)cc1	0.9	-5.2	0.2	/	14.8*	5.1
Cn1c(=O)c2[nH]c(-c3ccccc3Cl)c(O)c2n(C)c1=O	908.6*	0.9	-0.2	0.8	-0.8	3.8
O=C(NC1CC1)C1=C[C@H](c2ccc(C(F)(F)F)cc2)C[C@H](OCc2ccc(CO)cc2)O1	199.4*	/	-0.7	/	1.3	/
SMILES	MazF activator	Sa ugtP lethal	PfHsp40 yeast	Mtb hypoxia rep	TcdB GH inh	RN4220 kill
CSc1ccc(C2C(C(=O)c3ccco3)=C(O)C(=O)N2c2nnc(SC)s2)cc1 (configuration not stated)	186.8*	/	-0.7	/	2.0	/
CC(=O)NC[C@@H]1[C@@H](c2ccc(C3=CCCCC3)cc2)[C@@H](CO)N1C(=O)C1CCC1	/	/	/	/	1.1	/
O=C(NCc1cccnc1)C(=O)NN=Cc1ccccc1[N+](=O)[O-]	/	10.8	/	4.3	/	2.9
Cc1ccc(NS(=O)(=O)c2ccc3c(c2)NC(=O)CCS3)c(Cl)c1	3.9	89.8*	0.2	15.2	1.5	96.3*
O=C(Cc1ccccn1)N1CC(=O)N2[C@H](CO)[C@@H](c3ccc(C#CC4CCCC4)cc3)[C@@H]2C1	/	/	/	/	0.6	/
CCOC(=O)c1sc(CS(=O)(=O)c2ccc(Cl)cc2)nc1C	-4.4	13.0	2.5	6.4	1.9	3.3
CN(C)C(=O)[C@H]1[C@H](CO)[C@H]2Cn3c(ccc(C4=CCCCC4)c3=O)[C@@H]1N2Cc1ccccc1	/	/	/	/	-0.4	/

Screens from PubChem BioAssay.
